Test systems include NCI-H23 lung; NCI-H226 lung; NCI-H322M lung; HOP-62 NSCLC; NCI-H460 lung; HOP-92 NSCLC; NCI-H522 lung; A549/ATCC NSCLC; 786-0 renal; COLO 205 colon.
Common to all, as to test: NCI-60 one-dose screen, 48 h (100 = growth as untreated, 0 = no growth, -100 = all killed)
Common to all, as to details: 10 µM unless noted

The panel holds about 83,000 compounds, 20% with a hit somewhere; the sample as a whole holds those more often.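 96-well plates, one dose, 48 hours. Percent growth reported; active if below 10.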 Unmarked numbers belong to inactive results. Activity calls are given as the source filed them.

Consider `C=C1CCC2C3(C)COC(C)(C)OC3CCC2(C)C1C/C=C1/C(=O)OCC1OC(C)=O` (stereo not given), for which the growth is 50.4% in the assay on NCI-H23 lung; 50.3% in the assay on NCI-H226 lung; 100% with NCI-H322M lung; 112% in the assay with HOP-62 NSCLC; 95.4% in the assay with NCI-H460 lung; 123% with HOP-92 NSCLC. The growth in the assay with NCI-H522 lung was -88.7% (active); in the assay on A549/ATCC NSCLC it was 61.7%; in the assay on 786-0 renal, 48.5%; with COLO 205 colon, -0.595% (active).

With `O=C(Cn1cc(CN2C(=O)c3ccccc3S2(=O)=O)nn1)Nc1ccc([N+](=O)[O-])cc1Cl`, the growth is 90% with NCI-H23 lung; 91.8% in the assay on NCI-H226 lung; 94.5% in the assay with NCI-H322M lung; 101% with HOP-62 NSCLC; 102% in the assay with NCI-H460 lung; 107% with HOP-92 NSCLC. The growth in the assay with NCI-H522 lung was 101%; in the assay on A549/ATCC NSCLC, 106%; in the assay with 786-0 renal, 105%; in the assay with COLO 205 colon, 103%.

Turning to `Nc1ccc(N2CCOCC2)cc1`, the growth was 86.1% in the assay with NCI-H23 lung; 102% with NCI-H226 lung; 91.2% in the assay on NCI-H322M lung; 90.8% in the assay with HOP-62 NSCLC; 104% in the assay with NCI-H460 lung; 114% with HOP-92 NSCLC. In addition, the growth with NCI-H522 lung is 94.1%; in the assay with A549/ATCC NSCLC it was 110%; in the assay on 786-0 renal it was 92.2%; in the assay on COLO 205 colon, 123%.

As to `C=C1CC2(OC1=O)C(=O)N(CCCCCCCCCCCCN1C(=O)C3(CC(=C)C(=O)O3)c3ccccc31)c1ccccc12` (stereo not given), the growth was 84.6% with NCI-H23 lung; 78.6% in the assay on NCI-H226 lung; 95.1% in the assay on NCI-H322M lung; 94.1% with HOP-62 NSCLC; 73.1% in the assay on NCI-H460 lung; 42.2% in the assay on HOP-92 NSCLC. For the same molecule, the growth is 16.2% in the assay on NCI-H522 lung, 97.6% with A549/ATCC NSCLC, 99.1% in the assay on 786-0 renal and 82.6% in the assay with COLO 205 colon.

Turning to `CC(=O)OCC(=O)C1CCC=CC1OC(C)=O` (stereo not given), the growth in the assay with NCI-H23 lung is 97.7%; in the assay on NCI-H226 lung, 92.6%; with NCI-H322M lung, 88.8%; in the assay with HOP-62 NSCLC, 86.3%; with NCI-H460 lung, 108%; in the assay with HOP-92 NSCLC it was 98.9%. Besides, the growth in the assay on NCI-H522 lung is 75.1%; with A549/ATCC NSCLC, 94.4%; with 786-0 renal, 99.2%; in the assay with COLO 205 colon, 110%.

`CC(=O)C1=C(O)C=C2Oc3c(C(=O)/C=C/c4cc(C(F)(F)F)cc(C(F)(F)F)c4)c(O)c(C)c(O)c3[C@]2(C)C1=O`: the growth was -55.8% (active) in the assay with NCI-H23 lung; -56.5% (active) in the assay on NCI-H226 lung; -44.8% (active) with NCI-H322M lung; -52.6% (active) in the assay on HOP-62 NSCLC; -32.6% (active) with NCI-H460 lung; -41.2% (active) with HOP-92 NSCLC. For the same molecule, the growth is -36% (active) in the assay with NCI-H522 lung, -46.7% (active) in the assay on A549/ATCC NSCLC, -46.3% (active) in the assay on 786-0 renal and -66.6% (active) with COLO 205 colon.

On to `CCOC(=O)c1c2ncccc2n2c(=O)n(-c3ccc(Cl)cc3)nnc12`, for which the growth was 92.7% in the assay with NCI-H23 lung; 104% in the assay with NCI-H226 lung; 67.1% with NCI-H322M lung; 71.7% in the assay with HOP-62 NSCLC; 69.7% in the assay with NCI-H460 lung; 101% with HOP-92 NSCLC. In addition, the growth with NCI-H522 lung was 71.1%; in the assay with A549/ATCC NSCLC it was 81.8%; in the assay with 786-0 renal, 97.1%; with COLO 205 colon, 109%.

Take `Cc1cc(Nc2nc(-c3cccnc3)nc3ccccc23)n[nH]1`: the growth in the assay with NCI-H23 lung is 65.2%; in the assay with NCI-H226 lung, 43.9%; with NCI-H322M lung, 81.3%; in the assay on HOP-62 NSCLC, 64.1%; in the assay with NCI-H460 lung, 41.9%; in the assay with HOP-92 NSCLC, 55.3%. Besides, the growth in the assay on NCI-H522 lung was 43.7%; with A549/ATCC NSCLC, 19%; in the assay on 786-0 renal it was 55%; in the assay on COLO 205 colon it was -10.2% (active).

`NC(=S)N/N=C/c1cc(-c2cccc(N)c2)ccn1`: the growth with NCI-H23 lung is 23.1%; in the assay on NCI-H226 lung it was 16.5%; with NCI-H322M lung, 8.21% (active); in the assay with HOP-62 NSCLC, 5.98% (active); in the assay on NCI-H460 lung it was 5.59% (active); with HOP-92 NSCLC it was 39.7%. Also, the growth in the assay with NCI-H522 lung is -17.3% (active); in the assay on A549/ATCC NSCLC it was 21.7%; in the assay with 786-0 renal, 31.4%; in the assay on COLO 205 colon, 25.5%.

`CN1C2CCC1/C(=C\c1ccc(Cl)cc1)C1=C2[C@@H](c2ccc(Cl)cc2)C(C#N)=C(N)O1` (stereo not given in full): the growth was 83.5% in the assay on NCI-H23 lung; 88.2% in the assay with NCI-H226 lung; 89.9% with NCI-H322M lung; 88.9% with HOP-62 NSCLC; 91.6% in the assay with NCI-H460 lung; 70.4% with HOP-92 NSCLC. The growth in the assay with NCI-H522 lung was 78.3%; in the assay with A549/ATCC NSCLC, 83.1%; in the assay with 786-0 renal, 93.2%; with COLO 205 colon, 87.5%.

For the molecule `COc1cc(OC)c(/C=C/S(=O)(=O)Cc2ccc(OC)c(N)n2)c(OC)c1`, the growth was 26.6% in the assay on NCI-H23 lung; 59.6% with NCI-H226 lung; 36.3% in the assay with NCI-H322M lung; 11.6% with HOP-62 NSCLC; 8.27% (active) in the assay on NCI-H460 lung; 79.9% in the assay on HOP-92 NSCLC. Moreover, the growth with NCI-H522 lung is -36.1% (active); in the assay with A549/ATCC NSCLC, 6.41% (active); in the assay with 786-0 renal, 15.9%; in the assay with COLO 205 colon, -70.7% (active).

In the case of `COC(=O)C12C3C(=O)N(c4ccc(OC)cc4)C(=O)C3C(c3cn(-c4ccccc4)nc3C)N1[C@H](c1cn(-c3ccccc3)nc1C)[C@@H]1C(=O)N(c3ccc(OC)cc3)C(=O)[C@@H]12` (stereo not given in full), the growth with NCI-H23 lung is 103%; with NCI-H226 lung, 99.7%; with NCI-H322M lung it was 112%; in the assay with HOP-62 NSCLC, 116%; in the assay on NCI-H460 lung, 99.8%; in the assay on HOP-92 NSCLC it was 97.4%. Besides, the growth is 91.2% in the assay on NCI-H522 lung, 100% in the assay with A549/ATCC NSCLC, 102% in the assay on 786-0 renal and 112% in the assay on COLO 205 colon.

As for `CC/C=C\C[C@H](O)C/C=C1/C(=O)C=C[C@@H]1C/C=C\CCCC(=O)OC(C)C`, the growth was -40.1% (active) in the assay with NCI-H23 lung; -39% (active) with NCI-H226 lung; -1.62% (active) in the assay with NCI-H322M lung; -44.2% (active) in the assay on HOP-62 NSCLC; 0.788% (active) in the assay on NCI-H460 lung; -0.165% (active) with HOP-92 NSCLC. Also, the growth was -54.2% (active) with NCI-H522 lung, -39.2% (active) with A549/ATCC NSCLC, -50.8% (active) with 786-0 renal and -73.8% (active) with COLO 205 colon.

The values above are taken from PubChem BioAssay (NCI).
